Results on 15 compounds are retold here after PubChem BioAssay (NCI).

About 83,000 compounds went through this panel and 20% of them were active in at least one assay; those are over-represented in the sample as a whole.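 Testing used 96-well plates and a 48-hour single-concentration exposure. Example: -40 means 40% of the starting cells died.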 A number with no mark means an inactive call. The source made the active and inactive calls. Rule for the calls: active = growth percent below 10; inactive = the rest.

Assay in all cases: NCI-60 one-dose screen, 48 h (100 = growth as untreated, 0 = no growth, -100 = all killed)
Common to all, as to details: 10 µM

Assay [1] concerns NCI-H23 lung.
Assay [2] concerns NCI-H226 lung.
For assay [3], the system named is HOP-62 NSCLC.
In assay [4] the test system is NCI-H460 lung.
Assay [5] deals with HOP-92 NSCLC.
The subject of assay [6] is NCI-H522 lung.
Assay [7] deals with A549/ATCC NSCLC.
The subject of assay [8] is 786-0 renal.
For assay [9], the system named is COLO 205 colon.

`[Cl][Sn]([c]1ccccc1)([c]1ccccc1)[c]1ccccc1`: the growth was -71.6% (active) in assay [1]; -62% (active) in [2]; -88.4% (active) in assay [3]; -66% (active) in [4]; -85.6% (active) in [5]; -82.2% (active) in assay [6]. Moreover, the figures for the growth in assay [7], in assay [8] and in assay [9] were -93.6% (active), -93.4% (active) and -92.5% (active), respectively.

Regarding `Oc1c(I)cc(I)cc1I`, the growth in assay [2] was 98.6%; in [3], 103%; in assay [5] it was 106%; in assay [7], 106%; in assay [9], 116%.

`[Cl][Hg][c]1ccc(Cl)s1`: the growth was 51.1% in [1]; 50.1% in assay [2]; 87.8% in [3]; -70% (active) in [5]; -98.1% (active) in assay [6]; 97.2% in assay [7]. Also, the values for the growth in assay [8] and in [9] were -54.5% (active) and -81.2% (active), respectively.

Regarding `Cc1ccc(NC(=O)CBr)cc1`, the growth is 91.7% in assay [1]; 103% in [2]; 105% in assay [4]; 96% in [5]; -55.6% (active) in assay [6]; 107% in assay [8]. Moreover, the growth in assay [9] is 108%.

On to `COC12C(COC(N)=O)C3=C(C(=O)C(C)=C(N)C3=O)N1CC1C2N1C` (stereo not drawn), for which the growth was 6.66% (active) in assay [1]; 64.2% in [2]; 32.3% in assay [3]; -0.595% (active) in [5]; 17.7% in [6]; 47.5% in assay [7]. For the same compound, the growth in assay [8] was 31.1%; in [9] it was 46.2%.

On to `[O-][n+]1ccccc1S`, for which the growth is 73.5% in assay [1]; 95.8% in assay [2]; 58% in assay [3]; 97.1% in assay [5]; -34.7% (active) in assay [6]; 30.4% in [7]. The growth was 46.3% in assay [8] and 16.1% in [9].

On to `Oc1c(Cl)cc(Cl)c2ccccc12.[Cu+2]`, for which the growth in assay [1] was 91.4%; in assay [3], 108%; in assay [4], 99.4%; in assay [5] it was 104%; in assay [6], 71.2%; in assay [7], 111%. The values for the growth in assay [8] and in assay [9] were 116% and 102%, respectively.

In the case of `CC/C(=C/c1ccc(OC)cc1OC)[N+](=O)[O-]`, the growth is 59% in assay [1]; 111% in [2]; 74% in assay [3]; 49.5% in [4]; -41.7% (active) in assay [6]; 65.1% in [7]. Moreover, the growth in [8] was -53% (active); in assay [9] it was -40.7% (active).

As for `O=[P+](O)c1ccccc1`, the growth in assay [1] was 107%; in [2], 107%; in assay [3], 93.9%; in assay [5], 101%; in [7], 107%; in assay [9], 112%.

`CCOP(=O)(OCC)C(O)c1ccccc1Cl` (stereo not drawn): the growth is 99.4% in [1]; 98.1% in [2]; 109% in [3]; 95.7% in assay [6]; 105% in [7]; 102% in assay [8]. For the same compound, the growth in assay [9] is 107%.

As to `CC1CCC2(OC1)OC1C(O)C3C4CCC5CC(OC6OC(CO)C(OC7OC(CO)C(O)C(OC8OCC(O)C(O)C8O)C7OC7OC(CO)C(O)C(OC8OC(CO)C(O)C(O)C8O)C7O)C(O)C6O)C(O)CC5(C)C4CCC3(C)C1C2C` (stereo not drawn), the growth in [1] is -51.5% (active); in assay [2], -50.1% (active); in [3], -95.3% (active); in assay [5] it was -3.92% (active); in assay [6], -71.4% (active); in assay [7], -40.2% (active). Further, the values for the growth in [8] and in assay [9] were -92% (active) and 22.7%, respectively.

`COC(C(=O)C(O)C(C)O)C1Cc2cc3cc(OC4CC(OC(C)=O)C(OC5CC(O)C(OC)C(C)O5)C(C)O4)cc(O)c3c(O)c2C(=O)C1OC1CC(OC2CC(OC3CC(C)(O)C(OC(=O)C(C)C)C(C)O3)C(O)C(C)O2)C(O)C(C)O1` (stereo not drawn): the growth in [1] is 8.85% (active); in [2], -12.6% (active); in assay [3], -5.14% (active); in assay [5] it was -16.5% (active); in [6], -60.9% (active); in [7] it was -39.3% (active). For the same compound, the growth was 0.268% (active) in assay [8] and -83.5% (active) in assay [9].

As for `CC(=O)Nc1c2sscc-2n(C)c1=O`, the growth in assay [1] was -95.3% (active); in assay [2], -100% (active); in assay [3], -100% (active); in assay [4], -77.4% (active); in [6] it was -90.8% (active); in assay [7], -65% (active). Besides, the figures for the growth in assay [8] and in assay [9] were -100% (active) and -87.1% (active), respectively.

As to `COc1cc(/C=C/[N+](=O)[O-])cc(OC)c1OC`, the growth in assay [1] is 45%; in assay [3] it was 16.8%; in [5] it was 58.1%; in [6], -54.8% (active); in [7], 54.2%; in assay [8], -48% (active). In addition, the growth in [9] is -53.4% (active).

In the case of `COc1ccc(/C=C(\C)[N+](=O)[O-])cc1OC`, the growth in assay [1] was 64.7%; in assay [2], 68.9%; in [3], 63%; in assay [5], -9.49% (active); in assay [6] it was -69.4% (active); in assay [7], 36.3%. Further, the figures for the growth in assay [8] and in assay [9] were -44.2% (active) and -80.5% (active), respectively.
